From PubChem BioAssay AID489008 (National Center for Advancing Translational Sciences (NCATS), 2010) come the findings set out here.

Records with an inconclusive call do not appear. Calls of active or inactive are those of the source. Calls follow the shape of the dose curve; as a rule, active = well fitted inhibition curve with a large enough effect; inconclusive = small, poorly fitted or top-dose-only effect; inactive = flat fitted curve, though single readings scatter.
Potency is read from the fitted curve at half-maximal effect.

This assay deals with Ferritin light chain (Equus caballus) (UniProt P02791). Put plainly: Confirmation Assay for Identification of Novel General Anesthetics. Also: nearly all actives have a fitted effect of over 40% in size. The settings on record: apoferritin 1-aminoanthracene fluorescence displacement. Put shortly: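 Competitive displacement of profluorescent 1-aminoanthracene from 10 uM horse-spleen apoferritin in 50% saturated 1-AMA/PBS; 10 min RT, fluorescence Ex 380/Em 535. Normalized to free 1-AMA and complex; four-parameter Hill fit.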
Chain of Ferritin light chain (Equus caballus) (P02791 2-175 limits assumed): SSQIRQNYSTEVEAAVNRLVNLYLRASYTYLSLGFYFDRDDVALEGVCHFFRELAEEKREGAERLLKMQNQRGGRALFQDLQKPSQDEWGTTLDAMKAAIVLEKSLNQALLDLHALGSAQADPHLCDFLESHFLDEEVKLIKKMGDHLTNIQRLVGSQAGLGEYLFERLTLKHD
As for `Fc1ccccc1SCc1nnc(-c2ccccc2Br)o1`, the Potency is 15.8 µM (active).

As to `CC(=O)c1cccc(NC(=O)CCC2CCCC2)c1`, the Potency was 28.2 µM (active).

Turning to `O=C(Cc1ccccc1)N1CCc2ccccc21`, the Potency is 14.1 µM (active).

Turning to `Cc1cc(C)cc(Oc2ccccc2CO)c1`, the Potency is 14.1 µM (active).

In the case of `CCNc1nc(C23CC4CC(CC(C4)C2)C3)cs1`, the Potency is 7.94 µM (active).

For `CC1CCN(c2nc(-c3ccncc3)nc3ccccc23)CC1`, the Potency was 39.8 µM (active).

As for `Cc1ccc(-c2ccc(=O)n(Cc3ccc(F)cc3)n2)cc1`, the Potency is 35.5 µM (active).

In the case of `O=C(CNC(=O)c1ccco1)OCC(=O)c1ccc2c(c1)CCCC2`, the Potency is 31.6 µM (active).

Turning to `CC1CCCCC1NC(=O)COC(=O)c1ccc(N(C)C)cc1` (stereo not drawn), the Potency was 11.2 µM (active).

In the case of `O=C(CN1CCOCC1)Nc1ccc(C2CCCCC2)cc1`, the Potency was 31.6 µM (active).

For the molecule `O=C1CCCc2ccccc2N1Cc1ccccc1Cl`, the Potency was 15.8 µM (active).

For `CC1(C)CC(=O)c2c(Cc3ccccc3)noc2C1`, the Potency was 14.1 µM (active).

Regarding `Cc1ccc(CNC(=O)CN2N=C(c3ccccc3)CCC2=O)cc1`, the Potency is 5.19 µM (active).

With `CC(NC(=O)c1ccc(Br)o1)C1CC2CCC1C2` (stereo not drawn), the Potency is 8.91 µM (active).

As for `Cc1cc(N2CC(C(=O)Nc3nccs3)CC2=O)ccc1C(C)C` (stereo not drawn), the Potency is 14.1 µM (active).

Take `O=C(COC(=O)C1=COCCO1)NC1CCCCCCC1`: the Potency is 12.6 µM (active).

For the molecule `O=C(COC(=O)CCc1ccccc1)NC12CC3CC(CC(C3)C1)C2`, the Potency is 8.91 µM (active).

Turning to `Nc1nnc(CCC2CCCCC2)s1`, the Potency was 10 µM (active).

Turning to `O=C(COc1ccccc1Cl)N1CCCCCCC1`, the Potency was 15.8 µM (active).

`Cc1cc(C)c(C)c(OCC(=O)N2CCCCCC2)c1`: the Potency is 17.8 µM (active).

In the case of `Cc1ccc(NS(=O)(=O)N2CCOCC2)cc1Cl`, the Potency was 12.6 µM (active).

`ON1C(c2ccc(Cl)cc2Cl)N(O)[C@H]2CCCC[C@H]21` (stereo partly drawn): the Potency is 7.94 µM (active).

As to `N#CCc1ccc(Oc2ncc(C(F)(F)F)cc2Cl)cc1`, the Potency is 17.8 µM (active).

On to `COc1ccccc1OCC(=O)N1CCCCCCC1`, for which the Potency is 12.6 µM (active).

Consider `Cc1ccc(SCC(=O)N2N=CCC2c2ccccc2)cc1` (stereo not drawn), for which the Potency is 15.8 µM (active).

Take `COc1ccccc1CC(=O)Nc1cc(Cl)ccc1O`: the Potency was 17.8 µM (active).

On to `COc1cc(C(=O)O[C@@H]2CC3CC[C@]2(C)C3(C)C)ccc1O`, for which the Potency was 14.1 µM (active).

Turning to `O=C(Nc1cccc(Cl)c1)N1CCc2ccccc2C1`, the Potency was 11.2 µM (active).

Consider `COc1ccccc1CC(=O)NC12CC3CC(CC(C3)C1)C2`, for which the Potency was 12.6 µM (active).

Turning to `Cc1ccc(NC(=O)C2COc3ccccc3O2)cc1C` (stereo not drawn), the Potency is 17.8 µM (active).

On to `CCc1c(O)nc(SC2CC(=O)N(c3ccccc3)C2=O)[nH]c1=O` (stereo not drawn), for which the Potency was 31.6 µM (active).

For `Clc1ccc(Nc2nc(C3CC3)cs2)cc1`, the Potency was 39.8 µM (active).

For the molecule `O=C(CSc1ccccn1)C12CC3CC(CC(C3)C1)C2`, the Potency is 6.31 µM (active).

As to `Cc1cnc(C(=O)OCC(=O)NC23CC4CC(CC(C4)C2)C3)cn1`, the Potency is 14.1 µM (active).

For the molecule `O=C(CSc1ccc(F)cc1)NC12CC3CC(CC(C3)C1)C2`, the Potency was 15.8 µM (active).

For the molecule `Cc1ccc(C(=O)COC(=O)c2ccc(Br)o2)cc1C`, the Potency is 15.8 µM (active).

With `COc1ccc(NC(C)c2ccccc2)cc1` (stereo not drawn), the Potency was 15.8 µM (active).

In the case of `COc1ccc(C2=Nn3c(nnc3-c3ccc(OC)cc3)SC2)cc1`, the Potency was 22.4 µM (active).
